# Only some compounds are listed: those with a hit (about 4.6% of all), similar ones and a draw of the others.
# PfHsp90 yeast 2 = growth inhibition of yeast expressing Plasmodium Hsp90 | S. cerevisiae expressing PfHsp90, BacTiter-Glo ATP, 48 h; yeast lacking PDR1 and PDR3 efflux regulators | inhibition, % at 9.4 µM | AID 504621 | hit rate 0.32% among 310,000;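 active = every replicate shows inhibition above about 80%, whatever the replicate mean, limit read from the data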;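 note: 0% = DMSO neutral controls and 100% = 20 µM radicicol positive controls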
# tim23-1 inh = inhibits growth of tim23-1 mutant yeast. S. cerevisiae tim23-1 growth, BacTiter-Glo luminescence, 24 h. inhibition, % at 20 µM. hit rate 1.3% among 330,000. AID 463212;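 active = growth inhibition of the mutant yeast at or above 50%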;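 note: temperature-sensitive mutant grown at 25 °C; plate controls were DMSO-treated mutant yeast for no effect and medium wells lacking yeast for full effect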
# tim10-1 inh = tim10-1 yeast growth inhibition; S. cerevisiae tim10-1 ts strain growth, BacTiter-Glo, 24 h; inhibition, % at 20 µM; hit rate 2.2% among 330,000;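 active = inhibition of at least 40%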;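 note: mutant grown at 25 °C; 0% = DMSO wells with yeast and 100% = wells holding no yeast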
# SKKanGAS inh = blocks kanamycin growth of S. pyogenes SKKanGAS strain; AID 1662; hit rate 1.3% among 300,000; BacTiter-Glo, 6 h; inhibition, % at 7.5 µM;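 active = mean replicate score, as percent of positive control median, at least 50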;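 note: strain carries kanamycin resistance gene driven by streptokinase promoter and grows in 40 µg/ml kanamycin; loss of luminescence reflects streptokinase promoter inhibition or plain growth inhibition; 0% = median of DMSO wells and 100% = positive control at its reference dose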
# NALP3 yeast inh = NALP3 inhibition in yeast; Yeast reconstituted NLRP3/ASC/caspase-1, beta-gal luminescence, 24 h; hit rate 0.39% among 330,000; inhibition, % at 10 µM; AID 2825;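 active = inhibition of 50% or more; inactive = inhibition below 50%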;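 note: plate controls were induced DMSO wells for no effect and uninduced yeast grown without galactose for full effect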
# TIM10 inh = inhibits growth of TIM10 yeast strain | S. cerevisiae TIM10 strain growth, BacTiter-Glo luminescence, 24 h | inhibition, % at 10 µM | hit rate 1.4% among 330,000;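 active = inhibition of 40% or more at the single tested concentration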;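 note: wild-type TIM10 isogenic control strain grown at permissive 25 °C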
# tim10-1 conf = tim10-1 yeast growth inhibition, confirmed | S. cerevisiae tim10-1 ts strain growth, BacTiter-Glo, 24 h | hit rate 56% among 7,400 | inhibition, % at 20 µM | shares compounds with tim10-1 inh;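 active = inhibition of yeast growth at or above a set limit in either of two repeat tests at 20 µM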;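 note: tim10-1 mutant grown at permissive 25 °C to find synthetic lethal compounds; 0% = DMSO yeast wells and 100% = medium wells without yeast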
# TIM10 conf = TIM10 yeast growth inhibition, confirmed | shares compounds with TIM10 inh | S. cerevisiae tim10 strain growth, BacTiter-Glo luminescence, 24 h | inhibition, % at 10 µM | hit rate 63% among 4,600 | AID 463215;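 active = inhibition of yeast growth at or above a set limit in either of two replicates at 10 µM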;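 note: this counterscreen used the strain with wild-type TIM10; 0% = yeast with DMSO and 100% = medium wells lacking yeast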
# tim23-1 confirm = tim23-1 yeast growth inhibition, confirmed; shares compounds with tim23-1 inh; S. cerevisiae tim23-1 growth, BacTiter-Glo luminescence, 24 h; inhibition, % at 20 µM; hit rate 83% among 4,400;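 active = inhibition above about 39% in either of two replicate wells at 20 µM, limit read from the data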;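 note: temperature-sensitive tim23-1 mutant grown at 25 °C; 0% = DMSO wells with yeast and 100% = medium wells without yeast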
# The depositor's hits bear a star; . = no result given.
SMILES,PfHsp90 yeast 2,tim23-1 inh,tim10-1 inh,SKKanGAS inh,NALP3 yeast inh,TIM10 inh,tim10-1 conf,TIM10 conf,tim23-1 confirm
COc1ccccc1NC(=O)CCCC(=O)OCC(=O)c1ccc(F)cc1,11,12,25,-6,7,6,.,.,.
CCN(CC)CC(=O)Nc1sc(C)cc1C(=O)c1ccccc1,0,35,7,0,22,12,.,.,.
CC(=O)Nc1ccc(N=Cc2c(O)c(C(=O)Nc3ccccc3)cc3ccccc23)cc1,.,64*,49*,61*,14,63*,1,21,34
Cc1ccc(SCC(=O)OCn2nnc3ccccc3c2=O)cc1C,14,67*,42*,-1,1,26,26,.,51*
Nc1ccc(-c2cc3ccccc3oc2=O)cc1,4,-2,-5,-3,36,-11,.,.,.
CCNC(=S)NNC(=O)c1cc(-c2cccc(C)c2)nc2ccccc12,32,73*,82*,36,2,55*,79*,41*,72*
Cc1ccc(N(C(=O)c2csnn2)C(C(=O)NC2CCCC2)c2cccnc2)c(C)c1 (stereo unspecified),1,13,3,-1,-7,-16,.,.,.
Cc1nnnn1/C(=C\c1ccccc1)C(=O)OCC(=O)NC1CCCCC1,2,54*,47*,6,25,41*,35*,50*,47*
COc1ccc(CCC(=O)NC(C)c2ccccc2)cc1OC (stereo unspecified),-6,20,17,0,14,-1,.,.,.
CCOC(=O)NN1C(=O)c2ccccc2NC1c1ccc(OC)cc1OC (stereo unspecified),0,-2,-14,-4,10,6,.,.,.
Oc1ccc(Cl)cc1-c1cc(-c2ccccc2)n[nH]1,4,60*,43*,55*,14,55*,36*,58*,22
Cc1ccc2c(c1)C(=O)C(=O)N2CC1COc2ccccc2O1 (stereo unspecified),-28,65*,41*,1,18,18,30,.,78*
Cc1ccccc1C(=O)O/N=C(\N)Cc1cccs1,-33,77*,67*,-6,23,90*,70*,69*,80*
CC(C)C[C@H](NC(=O)c1nc[nH]c1C(=O)NCC(=O)OCc1ccccc1)C(=O)OCc1ccccc1,-3,11,18,27,17,10,.,.,.
COc1ccc(C(=O)/C(=C/c2cccs2)c2nc3ccccc3o2)cc1,-12,53*,49*,16,23,43*,42*,-15,54*
CC1(O)CC2CC1C(C(=O)O)C2C(=O)O (stereo unspecified),10,.,.,.,.,.,.,.,.
Cc1ccccc1-n1c(-c2csc(C)c2C)n[nH]c1=S,-6,16,28,6,4,18,.,.,.
NC(=O)c1c(NC(=O)c2cccs2)sc2c1CCCCCC2,-45,59*,46*,-1,25,23,12,.,58*
O=C(ON=C1CCN(c2ccc([N+](=O)[O-])cc2)CC1)c1ccccc1,-25,64*,47*,11,14,52*,24,60*,60*
CNC(=S)Nc1ccc(C23CC4CC(CC(C4)C2)C3)cc1,-29,63*,62*,-13,37,50*,48*,39*,79*
COc1ccc(/C(N)=N/OC(=O)CC2CCCCC2)cc1,-19,57*,59*,3,9,66*,64*,38*,54*
COc1ccc(C2CC2/C(C)=N/OC(=O)c2ccc(F)cc2)cc1 (stereo unspecified),1,77*,49*,6,25,84*,23,92*,61*
Cc1cc(C(=O)Nc2ccc(Cl)cc2)n(-c2ccccc2)n1,-6,22,28,-2,27,11,.,.,.
Cc1ccc(O)c(CNc2cccc(C)n2)c1,-10,0,-12,-1,45,-3,.,.,.
COc1ccccc1N1CCN(C(=O)c2cc3c(C)nc4ccccc4c3o2)CC1,-9,54*,49*,27,22,18,16,.,33
SMILES,PfHsp90 yeast 2,tim23-1 inh,tim10-1 inh,SKKanGAS inh,NALP3 yeast inh,TIM10 inh,tim10-1 conf,TIM10 conf,tim23-1 confirm
N/C(=N/OC(=O)c1ccccc1Cl)c1ncc([N+](=O)[O-])s1,-3,55*,49*,29,11,62*,50*,73*,15
CC1CCN(S(=O)(=O)c2ccc(NC(=O)c3cccs3)cc2)CC1,-10,54*,42*,9,19,42*,50*,53*,59*
CCOc1ccccc1CNC(=O)c1nn(CC)cc1[N+](=O)[O-],16,-8,-3,7,6,-23,.,.,.
COc1ccccc1N1CCN(Cc2ccc(O)c3ncccc23)CC1,-26,31,42*,43,46,50*,23,35*,.
Cc1ccc(S(=O)(=O)N2CCN(C(=O)c3cc4c(s3)CCCC4)CC2)c(C)c1,12,33,22,.,7,18,.,.,.
N/C(Cc1ccc([N+](=O)[O-])cc1)=N\OC(=O)c1cccc(Br)c1,0,91*,70*,-6,19,95*,43*,95*,86*
CCN1C(=O)C2(C(C(=O)c3cc4ccccc4o3)=C(O)C(=O)N2CCCN(C)C)c2ccccc21 (stereo unspecified),.,7,0,4,-3,11,.,.,.
CCOC(=O)c1csc(NC(=O)CSc2nnnn2-c2ccc(OC)cc2)n1,1,16,8,-1,0,8,.,.,.
COc1cc(/C=C(\C#N)c2ccccn2)cc(OC)c1O,-5,16,6,-4,36,23,.,.,.
CCOC(=O)C1CCN(C(=O)c2sc3nc(-c4ccccc4)cn3c2C)CC1,22,41,66*,-2,0,57*,60*,52*,.
CC1CCCCC1NC(=O)/C(C#N)=C/c1ccccc1F (stereo unspecified),121*,84*,89*,9,21,85*,87*,88*,84*
Cc1ccc(NCc2nc3ccccc3n2CCOc2ccccc2)cc1,-5,57*,44*,5,23,17,30,.,74*
Cc1c([N+](=O)[O-])c(C(=O)N2CCCC2)nn1C,-2,6,4,-1,-11,8,.,.,.
CN1C(=O)/C(=C\c2ccccc2OCc2ccccc2)SC1=S,7,4,16,2,10,-17,.,.,.

# Bioassay records: PubChem, several laboratories
